PubChem BioAssay
Calls of active or inactive are those of the source. Unless noted, the rule behind the calls is not given here.

Assays:
[1] = resazurin metabolic signal in HepG2 cells – cell-based, resazurin fluorescence, 24 h, PK04 Diversity Set, profiling panel (AID 1172); details: HepG2 viability, higher = more signal
[2] = budding yeast growth changes without added modifier – OD600, strain BY4716, 24 h, basal condition, primary screen (AID 1173); details: S. cerevisiae BY4716 growth, OD600, 24 h; higher = more signal, called active from +8 up or from −8 down
[3] = viability profiling in MM1S myeloma cells – cell-based, resazurin fluorescence, basal, 24 h, PK04 Diversity Set, profiling panel (AID 1174); details: higher = more signal, called active from +8 up or from −8 down;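 note: MM1S multiple myeloma cell line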
[4] = biological target: Dihydroorotate dehydrogenase (quinone), mitochondrial (Plasmodium falciparum (isolate 3D7)) (UniProt Q08210); experiment: inhibition of P. falciparum DHODH – biochemical, C-terminal His tag, absorbance 600 nm, primary screen (AID 1175); details: PfDHODH enzyme, DCIP absorbance 600 nm; higher = more signal, called active from +8 up or from −8 down;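 note: recombinant parasite enzyme with a five histidine tag at its C terminus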
[5] = inhibition of PAO1 biofilm formation – strain PAO1, LB-PBS medium, absorbance 600 nm, primary screen (AID 1176); details: P. aeruginosa PAO1 growth/biofilm, A600, 12 h; higher = more signal
[6] = growth modulation of vineyard yeast isolate – strain RM11-1a, OD600, basal, 24 h, primary screen (AID 1177);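 note: cultures grown under basal conditions with no added stressor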; details: S. cerevisiae RM11-1a growth, OD600, 24 h; higher = more signal, called active from +8 up or from −8 down
[7] = growth of efflux-deficient E. coli DRC39 – strain DRC39, OD650, 24 h, E. coli filamentation inducers, primary screen (AID 1178);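 note: growth measured as culture turbidity by optical density at 650 nm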; details: E. coli DRC39 acrAB, higher = more signal, called active from +8 up or from −8 down
[8] = growth of efflux-deficient E. coli DRC39 – strain DRC39, OD650, 48 h, E. coli filamentation inducers, primary screen (AID 1179);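 note: screen aims at cell division blockers that make cells filament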; details: E. coli DRC39 delta-acrAB growth, higher = more signal, called active from +8 up or from −8 down
[9] = viability profiling in RPMI8226 myeloma cells – cell-based, resazurin fluorescence, basal, 24 h, PK04 Diversity Set, profiling panel (AID 1180); details: higher = more signal;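 note: RPMI8826 multiple myeloma cell line at 5000 cells per well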
[10] = biological target: E3 ubiquitin-protein ligase XIAP (Homo sapiens) (UniProt P98170); experiment: small molecules binding XIAP protein – biophysical, small-molecule microarray, fluorescence 635 nm, primary screen (AID 1181); details: higher = more signal;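 note: score merges 667 nm emission and signal to noise over triplicate slides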
[11] = system: XIP peptide (Xip251-270) binding; experiment: XIP fragment 251-270 binding compounds – biochemical, small-molecule microarray, fluorescence 635/667 nm, 0.1 µg/mL protein, primary screen (AID 1182); details: fluorescent protein binding, 635 nm, higher = more signal, called active from +8 up or from −8 down
XIP peptide (Xip251-270) = experiment: compounds binding XIP fragment 251-270 – biochemical, small-molecule microarray, fluorescence 635/667 nm, 0.5 µg/mL protein, primary screen (AID 1183); details: fluorescence 635 nm, higher = more signal
[12] = blood-stage malaria parasite viability loss – strain 3D7, DAPI fluorescence, 100 nL, primary screen (AID 1184);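 note: parasites grown inside human red blood cells in medium with human serum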; details: P. falciparum 3D7 growth, 3 d, higher = more signal
[13] = biological target: Homeobox protein Hox-A13 (Mus musculus) (UniProt Q62424); experiment: disruptors of Hoxa13 oligonucleotide interaction – biochemical, fluorescence polarization, labeled oligonucleotide, primary screen (AID 1185); details: Hoxa13:DNA binding, 15 min, higher = more signal, called active from +8 up or from −8 down
Homeobox protein Hox-A13 (Mus musculus), sequence (Q62424 whole entry, looked up): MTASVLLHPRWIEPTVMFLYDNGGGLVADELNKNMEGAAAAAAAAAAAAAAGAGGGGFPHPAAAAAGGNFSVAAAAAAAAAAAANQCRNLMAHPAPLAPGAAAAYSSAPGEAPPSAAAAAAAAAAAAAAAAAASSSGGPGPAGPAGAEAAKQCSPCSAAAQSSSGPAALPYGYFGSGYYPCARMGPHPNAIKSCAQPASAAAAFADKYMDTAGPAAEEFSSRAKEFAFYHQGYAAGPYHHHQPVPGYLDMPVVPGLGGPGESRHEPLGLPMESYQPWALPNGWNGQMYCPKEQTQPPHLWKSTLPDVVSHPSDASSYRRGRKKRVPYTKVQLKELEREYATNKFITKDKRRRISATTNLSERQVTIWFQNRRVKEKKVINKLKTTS

Dihydroorotate dehydrogenase (quinone), mitochondrial (Plasmodium falciparum (isolate 3D7)), sequence (Q08210 whole entry, looked up): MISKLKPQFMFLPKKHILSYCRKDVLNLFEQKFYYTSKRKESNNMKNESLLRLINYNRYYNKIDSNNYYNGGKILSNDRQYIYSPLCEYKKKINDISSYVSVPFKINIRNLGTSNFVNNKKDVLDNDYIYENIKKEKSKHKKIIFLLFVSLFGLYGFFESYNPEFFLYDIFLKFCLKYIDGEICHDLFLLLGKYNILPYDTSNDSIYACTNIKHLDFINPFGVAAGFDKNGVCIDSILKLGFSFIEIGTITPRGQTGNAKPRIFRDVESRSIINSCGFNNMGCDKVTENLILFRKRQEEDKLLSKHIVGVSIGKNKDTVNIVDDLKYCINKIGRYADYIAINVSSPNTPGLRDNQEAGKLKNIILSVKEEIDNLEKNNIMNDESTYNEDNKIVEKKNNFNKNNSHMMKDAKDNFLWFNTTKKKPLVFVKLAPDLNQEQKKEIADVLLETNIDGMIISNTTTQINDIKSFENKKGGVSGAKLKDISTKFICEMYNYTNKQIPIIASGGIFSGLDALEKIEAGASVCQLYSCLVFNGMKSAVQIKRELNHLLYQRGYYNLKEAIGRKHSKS
E3 ubiquitin-protein ligase XIAP (Homo sapiens), sequence (P98170 whole entry, looked up, the tested form may be a part): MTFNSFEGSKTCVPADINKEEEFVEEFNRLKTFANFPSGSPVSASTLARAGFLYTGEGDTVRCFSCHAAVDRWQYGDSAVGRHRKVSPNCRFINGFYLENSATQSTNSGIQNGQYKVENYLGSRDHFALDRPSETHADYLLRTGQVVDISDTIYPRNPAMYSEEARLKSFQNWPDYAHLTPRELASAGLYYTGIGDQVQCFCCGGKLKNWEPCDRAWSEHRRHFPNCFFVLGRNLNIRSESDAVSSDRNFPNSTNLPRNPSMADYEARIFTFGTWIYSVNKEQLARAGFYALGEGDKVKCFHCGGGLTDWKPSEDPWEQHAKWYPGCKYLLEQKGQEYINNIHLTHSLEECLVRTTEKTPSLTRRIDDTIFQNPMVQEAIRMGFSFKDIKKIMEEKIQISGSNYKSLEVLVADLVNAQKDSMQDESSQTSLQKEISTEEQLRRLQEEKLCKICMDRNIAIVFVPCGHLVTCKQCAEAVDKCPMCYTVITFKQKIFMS

| Compound | z-score [1] | z-score [2] | z-score [3] | composite z-score [4] | z-score [5] | z-score [6] | z-score [7] | z-score [8] | z-score [9] | composite z-score [10] | composite z-score [11] | composite z-score (XIP peptide (Xip251-270)) | z-score [12] | z-score [13] |
| --- | --- | --- | --- | --- | --- | --- | --- | --- | --- | --- | --- | --- | --- | --- |
| CON=Cc1ccc(C(=O)N2[C@H](c3ccc(C)cc3)[C@@H](C)CC[C@H]2C(=O)OC)cc1 | 0.259 | -2.35 (inactive) | 0.37 (inactive) | 0.442 (inactive) | -0.066 (inactive) | -0.308 (inactive) | 0.743 (inactive) | 0.0138 (inactive) | 0.589 | -0.0559 | -0.288 (inactive) | 0.488 | -0.141 | -3.49 (inactive) |
| COc1ccc(COC(=O)NN=C2C[C@@H](O)[C@@H](O)[C@@H]3[C@@H]4C(=O)N(Cc5ccccc5)C(=O)[C@@H]4CC[C@H]23)cc1 | 1.35 | 0.3 (inactive) | 1.28 (inactive) | -0.307 (inactive) | 0.07 (inactive) | -0.629 (inactive) | 0.426 (inactive) | -0.463 (inactive) | 0.635 | 0.152 | 0.0712 (inactive) | -0.0564 | 0.908 | -1.81 (inactive) |
| COC(=O)[C@@H]1CC[C@H](C)[C@@H](c2ccc(C)cc2)N1C(=O)c1ccc(C=NO[C@@H]2O[C@H](COC(C)=O)[C@@H](OC(C)=O)[C@H](OC(C)=O)[C@H]2OC(C)=O)cc1 | -0.124 | 0.786 (inactive) | 0.952 (inactive) | -2.7 (inactive) | -0.172 (inactive) | 0.178 (inactive) | -1.44 (inactive) | -1.65 (inactive) | 0.369 | 0.0131 | -0.279 (inactive) | 0.649 | -1.4 | 0.102 (inactive) |
| COC(=O)CC=C[C@@H](C)[C@@H](C=NO[C@@H]1O[C@H](COC(C)=O)[C@@H](OC(C)=O)[C@H](OC(C)=O)[C@H]1OC(C)=O)NS(=O)(=O)c1ccc(C)cc1 | 0.22 | 0.653 (inactive) | -1.04 (inactive) | -0.069 (inactive) | 0.298 (inactive) | -0.186 (inactive) | -1.8 (inactive) | -0.57 (inactive) | -0.437 | -0.177 | -0.0076 (inactive) | 0.203 | -0.0818 | -5.17 (inactive) |
| O=c1n(-c2ccccc2)c(=O)n2n1CC[C@@H]1C(=NOCc3ccccc3)[C@H]3O[C@H]3[C@@H](O)[C@@H]12 | -1.28 | -0.274 (inactive) | -0.503 (inactive) | -3.02 (inactive) | -0.0485 (inactive) | -0.249 (inactive) | -0.792 (inactive) | -0.604 (inactive) | -1.12 | -0.0026 | -0.368 (inactive) | -0.0725 | -0.557 | -4.06 (inactive) |
| C#CCCCON=C1[C@H]2CCn3c(=O)n(C)c(=O)n3[C@H]2[C@H](O)[C@@H]2O[C@H]12 | -1.33 | -0.492 (inactive) | -1.59 (inactive) | -0.511 (inactive) | -0.568 (inactive) | 0.956 (inactive) | 0.0518 (inactive) | 0.385 (inactive) | -1.93 | -0.391 | -0.158 (inactive) | 0.442 | 0.275 | 0.292 (inactive) |
| Cc1ccc(S(=O)(=O)NC(CCc2ccccc2)CC(=O)C(C)(C)C)cc1 (stereo not given) | 0.277 | -1 (inactive) | -0.146 (inactive) | 0.0379 (inactive) | 0.143 (inactive) | 0.384 (inactive) | 0.628 (inactive) | 0.274 (inactive) | 0.159 | -0.195 | 0.275 (inactive) | -0.113 | -0.268 | -3.68 (inactive) |
| Cc1cc2c(nc1C)CCCN2CC(O)CN1CCCc2nc(C)c(C)cc21 | 0.269 | 0.0477 (inactive) | -0.644 (inactive) | 0.0382 (inactive) | 0.979 (inactive) | 0.255 (inactive) | -0.494 (inactive) | -0.242 (inactive) | 0.399 | 1.12 | 0.6 (inactive) | -0.134 | -0.958 | -3.33 (inactive) |
| CO[C@H]1COC(=O)[C@@H]2CCCN2C(=O)CC=C[C@@H](C)[C@H](OC)COC(=O)[C@@H](OCc2ccccc2)C=C[C@@H]1C | -0.416 | -1.72 (inactive) | 1.58 (inactive) | -2.88 (inactive) | -1.01 (inactive) | -0.965 (inactive) | 0.421 (inactive) | 0.29 (inactive) | 0.552 | -0.284 | 0.0932 (inactive) | 0.789 | -1.42 | -1.53 (inactive) |
| CCOC(=O)[C@H](CC(C)C)NC(=O)CCC1CC(OC(=O)NCc2cccc3ccccc23)CC2(CCCC(COC(=O)NCCOc3ccccc3)O2)O1 (stereo not given in full) | 0.329 | -0.895 (inactive) | 0.572 (inactive) | -0.785 (inactive) | -0.127 (inactive) | -0.879 (inactive) | 0.0446 (inactive) | 0.253 (inactive) | 1.57 | -0.142 | 0.761 (inactive) | 0.471 | -1.81 | -3.36 (inactive) |
